CYP2C9 act = increases human cytochrome P450 2C9 activity. 96,000 tested, 1.4% active. activation factor at 5 µM. recombinant CYP2C9, luciferin-H conversion, luminescence; active compounds read high; factor 1 = untreated enzyme, 0 = blocked. AID 1024. P11712;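 active = activation factor of 2 or more for CYP2C9 at a 5 µM dose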;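 note: 0 = sulfaphenazole-blocked wells and 1 = vehicle-only wells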
Cav3 T inh = human Cav3.2 channel inhibition, primary screen. 100,000 tested, 4% active. Cav3.2-expressing cells, Fluo-4 calcium fluorescence FDSS; active compounds read low. AID 449739. O95180. B-score at 10 µM;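 active = single-dose well whose peak fluorescence ratio is a statistical outlier from its plate by either plate-standardised score or position-corrected B-score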
CYP2C19 inh = blocks human cytochrome P450 2C19; P33261; CYP2C19 Supersomes, luciferin-H EGE luminescence, 30 min; inhibition, % at 5 µM; 96,000 tested, 21% active; AID 778;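 active = CYP2C19 inhibition above a set limit at 5 µM in the primary screen, cut at about 50% in these data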;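 note: plate controls were negative control wells for no effect and 2.5 mM tranylcypromine positive control for full effect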
Target sequence (P33261 whole entry, looked up): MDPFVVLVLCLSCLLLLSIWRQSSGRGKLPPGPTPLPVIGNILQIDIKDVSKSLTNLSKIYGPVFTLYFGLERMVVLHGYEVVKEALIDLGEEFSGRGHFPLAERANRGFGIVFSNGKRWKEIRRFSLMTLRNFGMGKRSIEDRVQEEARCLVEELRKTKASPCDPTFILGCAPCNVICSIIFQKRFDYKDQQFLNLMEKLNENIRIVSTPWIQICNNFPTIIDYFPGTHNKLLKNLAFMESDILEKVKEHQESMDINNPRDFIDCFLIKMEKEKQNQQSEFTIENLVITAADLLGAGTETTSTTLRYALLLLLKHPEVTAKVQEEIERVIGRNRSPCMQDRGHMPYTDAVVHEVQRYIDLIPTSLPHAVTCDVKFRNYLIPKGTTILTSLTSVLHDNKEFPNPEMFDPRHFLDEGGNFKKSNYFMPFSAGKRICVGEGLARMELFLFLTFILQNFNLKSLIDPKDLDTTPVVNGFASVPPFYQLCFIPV
CYP2C19 activ = cytochrome P450 2C19 (human) activation | P33261 | activation factor at 5 µM | 96,000 tested, under 10 active | AID 1025 | recombinant CYP2C19, luciferin-H EGE luminescence; active compounds read high; 0 = fully inhibited enzyme, 1 = untreated enzyme;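 active = activation factor of at least 2 at 5 µM in the primary screen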;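 note: 0 = wells with 2.5 mM tranylcypromine and 1 = vehicle-only wells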
CYP2C9 inh = inhibitors of human CYP2C9; inhibition, % at 5 µM; CYP2C9 Supersomes, luciferin-H conversion, luminescence; 96,000 tested, 20% active; AID 777;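 active = blocking of liver enzyme CYP2C9 beyond about 50% at 5 µM, limit read from the data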
The depositor's hits bear a star; . = no result shown. Sampled rows, rich in hits. Any-hit rate of the full collection: about 27%.

SMILES	CYP2C9 act	Cav3 T inh	CYP2C19 inh	CYP2C19 activ	CYP2C9 inh
COc1ccccc1C1(CC(=O)Nc2nccs2)CCOC(C(C)C)C1 (centres undefined)	0.3	-1.53	91.8*	0.1	67.3*
O=C1COc2ccc(C(=O)CSc3nnc(-c4cccs4)n3Cc3ccccc3)cc2N1	0.4	-2.17	51.7*	0.5	62.6*
Oc1ccc(Br)cc1-c1nc2cnccn2c1NC1CCCCC1	0.1	0.0203	76.9*	0.2	90.8*
NC(=O)c1ccsc1NC(=O)c1ccc(S(=O)(=O)N2CCCCC2)cc1	0.4	.	37.8	0.6	59.7*
COc1ccccc1C(=O)NCCn1cc(SCC(=O)Nc2cc(C)on2)c2ccccc21	.	-1.1	.	.	.
Cc1cc(NC(=O)c2noc3c2CCCC3)n(-c2ccccc2)n1	0.8	0.725	10.4	0.9	17.0
Cc1c(-c2ccccc2)nc2ccccc2c1C(=O)Oc1ccc([N+](=O)[O-])cc1	0.8	0.378	-1.4	1	16.8
CCOC(=O)C1=C(C)N(c2ccccc2)C(=O)C1CC(=O)O (centres undefined)	0.6	-0.29	53.1*	0.5	40.9
COc1ccccc1OCCNC(=O)c1ccc(S(=O)(=O)N(C)C)cc1	0.8	0.413	9.9	0.9	17.9
COc1ccc(NCc2nnc(SCC#N)n2-c2ccccc2OC)cc1	0.7	-1.23	38.2	0.6	30.3
CCOC(=O)Cn1nc(/C=C/c2ccc(C(C)C)cc2)ccc1=O	0.8	-2.02	12.0	0.9	19.1
Cc1sc2nc(SCC(=O)N(CCO)CCO)n(C3CCCCC3)c(=O)c2c1C	0.8	-0.587	4.2	1	15.6
O=S(=O)(c1cccs1)N1CCCc2ccccc21	2.1*	-0.207	84.6*	0.2	-112.6
S=C(NCc1ccccn1)Nc1cccc(Cl)c1	1.1	-0.484	57.3*	0.4	-12.3
CC12CN(S(=O)(=O)c3ccccc3)CC(C)(CN(S(=O)(=O)c3ccccc3)C1)C2	0.9	0.00622	12.3	0.9	8.4
COc1ccc(OC)c(NC(=O)Cn2cc(C#N)c3cc(Br)ccc32)c1	0	-0.787	92.9*	0.1	99.4*
Cc1ccc2nc(-c3ccc(NC(=O)CSc4ccccc4)cc3)[nH]c2c1	0.4	-1.51	35.0	0.7	59.2*
Cc1ccc(C(=O)CN(C(=O)c2ccc(Cl)cc2)N2C(=O)c3ccccc3C2=O)cc1	0.6	-0.537	9.7	0.9	43.4
Cc1ccc2nc(SCC(=O)Nc3cccc([N+](=O)[O-])c3)[nH]c2c1	0.1	-2.89	45.6	0.5	90.0*
O=C(CSc1nnc(-c2cccnc2)n1Cc1ccco1)c1ccc(Br)cc1	0.2	-1.46	88.0*	0.1	80.2*
N#Cc1cn(CC(=O)NCCc2c[nH]c3ccccc23)c2ccccc12	0.3	-3.03	50.2*	0.5	66.3*
COC(=O)c1ccccc1OCC(=O)N1CCN(c2ccc(OC)cc2)CC1	0.9	0.745	19.3	0.8	12.3
COC(=O)c1cc2oc(C)cc2n1CC(=O)Nc1ccc(C)c(C)c1	0.6	-0.239	37.4	0.6	39.9
COC(=O)C1=C(C(=O)OC)[C@@H]2N(C)c3ccccc3[C@@]23C[C@@H](CO)N(C(=O)C2CCC2)C3=N1	.	-0.73	.	.	.
O=C(NC1CCCCC1)c1ccccc1NC(=O)C1CC(=O)N(c2ccccc2)C1 (centres undefined)	.	0.00732	.	.	.
SMILES	CYP2C9 act	Cav3 T inh	CYP2C19 inh	CYP2C19 activ	CYP2C9 inh
Cc1ccc(-n2c(-c3c(-c4ccccc4)noc3C)n[nH]c2=S)cc1	0.3	1.46	61.7*	0.4	67.5*
O=C(NCc1ccc(F)cc1)c1noc2c1CCCCC2	0.8	-4.51	17.9	0.8	17.2
Cc1cccc(N(Cc2nnc3n2CCCCC3)C(=O)Nc2ccccc2)c1	1	-0.00405	25.3	0.7	1.4
CCS(=O)(=O)Nc1ccc(C2=NN(C(=O)c3ccco3)C(c3ccc(C)cc3)C2)cc1 (centres undefined)	0.6	0.00712	32.1	0.7	41.8
Cc1cccc(OCCC(=O)NCC(c2ccco2)N2CCCCC2)c1 (centres undefined)	0.9	0.599	33.6	0.7	10.8
CCn1c(=O)n(CC(=O)Nc2cc(OC)ccc2OC)c(=O)c2ccccc21	0.7	.	22.1	0.8	27.7
CC1=C(C(=O)OC2CCCCCCC2)C(c2cccc(O)c2)NC(=O)N1 (centres undefined)	0.2	-3.63	81.2*	0.2	80.8*
COc1cc(C(Nc2ccccn2)c2ccc3ccc(C)nc3c2O)cc(OC)c1O (centres undefined)	0.9	0.384	10.9	0.9	11.8
O=C(NCCC1=CCCCC1)c1cnc2n(c1=O)CCS2	.	-0.211	.	.	.
COc1ccccc1NC(=O)N(Cc1ccco1)Cc1cc2ccc(C)c(C)c2[nH]c1=O	0.4	-6.71*	22.4	0.8	63.9*
O=C(CN(CC1CCCO1)S(=O)(=O)c1ccc(S(=O)(=O)NCC2CCCO2)cc1)Nc1ccccc1 (centres undefined)	0.1	-1.93	38.7	0.6	90.4*
CCSc1nnc(NC(=O)CCn2c(=O)oc3ccccc32)s1	.	-0.657	.	.	.
COC(C[C@@H](O)C[C@H](O)COCc1ccccc1)OC	.	0.477	.	.	.
N#Cc1c(NC(=O)CSc2ncn[nH]2)sc2c1CCCCC2	0.3	-3.55	15.1	0.8	70.9*
COc1cc(/C=C2/SC(=O)N(Cc3ccccc3)C2=O)ccc1OCc1ccncc1	0.2	-0.72	79.6*	0.2	82.3*
CCOCCSc1nc2c(c(=O)[nH]c(=O)n2C)n1CCCc1ccccc1	0.8	-0.695	20.8	0.8	24.4
Cc1cccc(NC(=O)c2ccc(C3SCC(=O)N3CCc3ccccc3)cc2)c1C (centres undefined)	0.1	-4.53*	82.3*	0.2	89.3*
CCCc1[nH]nc2c1C1(CCOC1C)C(C#N)=C(N)O2 (centres undefined)	0.9	-0.00791	19.5	0.8	7.4
COC(=O)c1ccc2c(=O)[nH]c(CN3c4ccccc4CC3C)nc2c1 (centres undefined)	0.2	0.542	22.2	0.8	81.8*
COC(=O)CSc1nc(-c2ccc(C)cc2)c2c(c1C#N)CCCC2	0.4	-1.47	45.4	0.5	55.1*
Cc1ccc(C2CC(C(F)(F)F)n3nc(C(=O)NCC4CCCO4)cc3N2)cc1 (centres undefined)	0.4	-0.0133	47.0	0.5	58.2*
Cc1ccccc1C(=O)c1cccn1CC(=O)NCc1ccc2c(c1)OCO2	0.3	-2.14	61.7*	0.4	73.7*
CC1CN(S(=O)(=O)c2cccc(-c3csc(-c4ccccc4)n3)c2)CC(C)O1 (centres undefined)	0.4	-1.11	20.0	0.8	57.5*
O=C(Cn1cccc1)N1CCc2ccccc21	1	1.23	7.4	0.9	-0.8
CC(C)(C)OC(=O)N1CCNc2ccccc2C1	1.2	0.0351	0.0	1	-21.5
CCOC(=O)c1c(N)sc(C(O)(C(F)(F)F)C(F)(F)F)c1-c1ccc(OC)cc1OC	0.3	-4.9*	54.9*	0.5	71.9*
COC(=O)c1ccc(C2C(C(=O)Nc3ccccc3C)=C(C)Nc3ncnn32)cc1 (centres undefined)	1	-0.0913	13.1	0.9	4.4
CCOC(=O)CNC(=O)Cn1cnc2c(nnn2-c2cccc(Cl)c2)c1=O	1.4	-0.292	10.0	0.9	-43.9
CCn1c(O)c(/C=N/N=C/c2ccccc2)c2ccc(C3=NNC(=O)CC3)cc21	0.4	0.313	42.2	0.6	64.1*
